From PubChem BioAssay come the findings set out here.

Inconclusive results are not listed. The source made the active and inactive calls.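 The calls were made as follows, unless noted: active = inhibition above 50%, about 3 SD of the validation set; inactive = the rest.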

Assay [1] can be described thus: rapamycin-like changes in RPL19A-GFP expression – cell-based, S. cerevisiae, multiplex flow cytometry, primary screen (AID 1862; in the data active = percent of DMSO control GFP below about 86%;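 also: lower values mimic rapamycin by blocking the RPL19A rise seen in DMSO cells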). The conditions noted are these: S. cerevisiae RPL19A-GFP strain, flow cytometry fluorescence, 3 h; at 10 µM; stronger effect = lower value.
Assay [2] in a line: TOR pathway GLN3 branch reporter MEP2-GFP changes – S. cerevisiae, multiplex flow cytometry, primary screen (AID 1867;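 active = GFP response, as percent of the DMSO control, above the screen-wide mean plus 3 SD, about 139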;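 also: median GFP channel fluorescence of barcode-gated MEP2-GFP cells measured by flow cytometry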). The conditions noted are these: S. cerevisiae MEP2-GFP strain, 3 h, at 10 µM, stronger effect = higher value, 100% means same as DMSO wells. For orientation: A flow cytometer gives signals particle by particle.
Assay [3] in a line: TOR pathway RTG branch CIT2 reporter changes – S. cerevisiae, GFP fusion, multiplex flow cytometry, primary screen (AID 1870;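 active = percent response above a set limit, the screen-wide mean plus 3 SD, cut at about 130% in these data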;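 also: barcoded CIT2-GFP strain pooled with four other GFP strains with rapamycin as positive control; median GFP fluorescence per well over plate mean of DMSO wells so 100% = DMSO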). The following applies: S. cerevisiae CIT2-GFP expression, 3 h, at 10 µM, stronger effect = higher value.
Assay [4] can be described thus: TOR pathway LAP4-GFP level changes – S. cerevisiae, multiplex flow cytometry, primary screen (AID 1873;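 active = GFP signal, as percent of the solvent control, above the screen mean plus 3 SD, about 149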). The conditions noted are these: S. cerevisiae LAP4-GFP expression, 3 h, at 10 µM, stronger effect = higher value.
The nature of assay [5]: yeast AGP1-GFP level changes, GLN3 branch – cell-based, multiplex flow cytometry, S. cerevisiae, primary screen (AID 1887;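 active = GFP signal above the screen-wide mean plus 3 SD, that is over about 124.5% of the solvent control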;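 also: AGP1-GFP fusion strain of S. cerevisiae within a five-strain barcoded multiplex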). The conditions noted are these: 3 h, at 10 µM, stronger effect = higher value.
The nature of assay [6]: reduced mouse 2C T cell binding to pMHC/ICAM-1 vesicles – MLPCN validation set, flow cytometry, LFA-1/ICAM-1 modulator project, pilot screen (AID 2523;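 active = response below a set limit, under 55% cells CD8-positive and vesicle-bound, and CD8 cells' 90th-percentile brightness under 279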;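 as to vesicle binding response: mean PE anti-B7-1 fluorescence of CD8+ cells relative to row control; 100% = QL9-loaded vesicles with DMSO vehicle in the same plate row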). The following applies: 2C mouse CD8+ T cells, at 7 µM, stronger effect = lower value; double positive events: measured here: CD8+/vesicle+ event percentage.
Assay [7] addresses Integrin beta-1 (Homo sapiens) + Integrin alpha-4 (Homo sapiens) (UniProt P13612+P05556). Put plainly: alpha4beta1 integrin LIBS antibody binding reduction – U937 cells, HUTS-21 mAb, flow cytometry, validation set, VLA-4 allosteric modulator project, pilot screen (AID 2674).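 Also: antibody binding induced by the VLA-4 ligand LDV present at three times its Kd; 0% = LDV ligand with antibody and no compound and 100% = antibody without LDV.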 The conditions noted are these: HUTS-21 LIBS mAb binding, at 6.7 µM, stronger effect = higher value, binding induced by LDV ligand.

Assay [8] can be described thus: calorie-restriction mimetic ROS inhibitors, yeast – validation compound set, pilot screen (AID 2706;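 active = superoxide response below 65% of plate, a cut near 3 SD across the whole screen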;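 also: yeast exposed to compound for one week at 30 degrees C before staining; 100% = mean of all compound wells on the same plate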). The conditions noted are these: S. cerevisiae aging, superoxide DHE fluorescence; at 10 µM; stronger effect = lower value.
In assay [9] the target is Beta-adrenergic receptor kinase 1 (Homo sapiens) (UniProt P25098). Kind of assay: GRK2 binders displacing RNA aptamer, biochemical, validation, human GRK2, bead flow cytometry (AID 488806;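 active = aptamer binding inhibition above 30%, about 3 SD of noise from non-fluorescent compounds; inactive = inhibition at or below 30%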). The conditions noted are these: bead-bound GRK2, FAM-aptamer displacement, at 10 µM, stronger effect = higher value.
Sequence of Beta-adrenergic receptor kinase 1 (Homo sapiens) (P25098 whole entry, looked up): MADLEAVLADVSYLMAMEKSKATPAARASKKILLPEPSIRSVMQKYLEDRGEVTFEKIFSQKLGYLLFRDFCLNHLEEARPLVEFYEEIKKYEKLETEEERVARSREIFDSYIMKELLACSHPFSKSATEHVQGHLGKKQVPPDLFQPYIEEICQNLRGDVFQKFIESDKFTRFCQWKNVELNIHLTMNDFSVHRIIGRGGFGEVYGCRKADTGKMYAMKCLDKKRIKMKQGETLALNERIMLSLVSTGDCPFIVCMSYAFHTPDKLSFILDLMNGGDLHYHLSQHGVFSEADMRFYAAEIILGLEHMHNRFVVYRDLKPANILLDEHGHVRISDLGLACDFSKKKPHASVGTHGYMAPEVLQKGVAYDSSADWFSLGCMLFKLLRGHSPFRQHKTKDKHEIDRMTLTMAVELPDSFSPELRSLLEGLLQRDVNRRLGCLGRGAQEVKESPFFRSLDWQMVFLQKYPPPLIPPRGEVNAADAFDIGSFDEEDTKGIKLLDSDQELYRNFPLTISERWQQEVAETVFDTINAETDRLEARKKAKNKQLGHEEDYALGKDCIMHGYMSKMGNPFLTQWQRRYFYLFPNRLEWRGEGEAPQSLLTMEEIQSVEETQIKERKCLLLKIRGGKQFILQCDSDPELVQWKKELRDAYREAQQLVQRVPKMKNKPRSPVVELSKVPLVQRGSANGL
The target of assay [10] is Beta-2 adrenergic receptor (Homo sapiens) (UniProt P07550). Kind of assay: agonist-induced loss of surface beta2AR – cell-based, FAP fluorogen, flow cytometry, validation set, pilot screen (AID 504459;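 active = percent response above 42, roughly 3 SD of non-fluorescent test compounds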;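 also: agonist-driven loss of surface beta2AR via internalization measured by FAP dye flow cytometry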). The following applies: Am2.2-beta2AR cells, at 10 µM, stronger effect = higher value.
Sequence of Beta-2 adrenergic receptor (Homo sapiens) (P07550 whole entry, looked up): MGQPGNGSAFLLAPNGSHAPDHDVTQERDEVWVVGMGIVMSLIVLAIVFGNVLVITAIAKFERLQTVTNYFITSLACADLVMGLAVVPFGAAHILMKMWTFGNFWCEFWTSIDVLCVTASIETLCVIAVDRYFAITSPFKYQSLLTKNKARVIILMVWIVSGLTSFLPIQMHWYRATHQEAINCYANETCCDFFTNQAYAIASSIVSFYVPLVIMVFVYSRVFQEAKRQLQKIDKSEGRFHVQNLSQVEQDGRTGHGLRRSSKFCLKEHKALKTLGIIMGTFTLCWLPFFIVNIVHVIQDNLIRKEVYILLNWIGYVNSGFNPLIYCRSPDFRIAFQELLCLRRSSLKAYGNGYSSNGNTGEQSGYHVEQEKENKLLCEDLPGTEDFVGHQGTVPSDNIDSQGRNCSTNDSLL
The target of assay [11] is AP-2 complex subunit beta (Homo sapiens) (UniProt P63010). Put plainly: beta-arrestin/AP2 interaction blockers – biochemical, validation set, GST-AP2 beads, flow cytometry, pilot screen (AID 504541;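 active = inhibition above 54%, about 3 SD of non-fluorescent compounds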;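 also: AP2 carries R879A mutation and is captured from E. coli lysate; bead-bound FITC arrestin peptide fluorescence measuring arrestin peptide binding to AP2; 0% = DMSO wells and 100% = excess unlabeled arrestin peptide control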). The following applies: FITC arrestin peptide, at 10 µM, stronger effect = higher value, AP2 beta2 appendage fragment, R879A mutant.
Sequence of AP-2 complex subunit beta (Homo sapiens) (P63010 whole entry, looked up, the tested form may be a part, one chain of several): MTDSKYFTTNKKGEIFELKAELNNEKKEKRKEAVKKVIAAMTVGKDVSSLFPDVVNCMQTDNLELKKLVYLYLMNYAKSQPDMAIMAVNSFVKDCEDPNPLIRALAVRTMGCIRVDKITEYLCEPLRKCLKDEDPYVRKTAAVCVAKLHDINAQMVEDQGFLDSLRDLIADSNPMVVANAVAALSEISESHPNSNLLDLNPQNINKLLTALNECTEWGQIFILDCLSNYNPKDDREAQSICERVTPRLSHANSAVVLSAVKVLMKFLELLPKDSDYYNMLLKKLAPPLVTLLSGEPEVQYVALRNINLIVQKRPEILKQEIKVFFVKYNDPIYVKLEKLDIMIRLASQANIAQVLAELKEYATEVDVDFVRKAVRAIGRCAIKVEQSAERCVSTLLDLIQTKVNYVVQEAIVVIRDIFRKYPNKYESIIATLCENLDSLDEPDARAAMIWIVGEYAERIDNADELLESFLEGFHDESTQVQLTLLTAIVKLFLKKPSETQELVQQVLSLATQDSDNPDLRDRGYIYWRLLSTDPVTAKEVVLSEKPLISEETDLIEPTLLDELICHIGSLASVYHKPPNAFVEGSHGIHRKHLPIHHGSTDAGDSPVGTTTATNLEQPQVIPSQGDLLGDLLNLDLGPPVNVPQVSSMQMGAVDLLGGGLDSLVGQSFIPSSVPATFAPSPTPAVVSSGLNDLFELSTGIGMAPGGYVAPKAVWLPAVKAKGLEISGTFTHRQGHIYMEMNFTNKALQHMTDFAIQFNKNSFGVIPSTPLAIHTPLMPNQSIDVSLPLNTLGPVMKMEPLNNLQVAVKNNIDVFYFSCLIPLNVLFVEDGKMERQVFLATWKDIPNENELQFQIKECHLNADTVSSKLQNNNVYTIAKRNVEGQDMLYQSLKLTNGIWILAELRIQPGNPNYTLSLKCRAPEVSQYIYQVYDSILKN
The nature of assay [12]: cytosolic pH regulators acting via V-ATPase – S. cerevisiae, pHLuorin, HTS validation (AID 504600; in the data active = response above about 15%;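 also: plate controls were DMSO for no effect and reference compound for full effect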). The following applies: V-ATPase proton transport, at 10 µM, stronger effect = higher value.
Assay [13] relates to anti-desmoglein-3 scFv antibody binding to human DSG3. Put plainly: blockers of pathogenic pemphigus antibody–desmoglein-3 binding – biochemical, validation compound set, bead-based, flow cytometry, pilot screen (AID 588368;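 active = binding below the plate cutoff, the plate median minus 3 SD, with a reading above zero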;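 also: signal is the median channel fluorescence of bead-bound GFP antibody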). The following applies: Protein G beads, DSG3-Fc, scFv-GFP binding, at 10 µM, stronger effect = lower value.
Assay [14] is described as follows: Nile Red efflux blockade in pump-expressing yeast – validation compound set, multiplex, phenotypic, pilot screen (AID 588506;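 active = efflux inhibition above 0.42, the validation set average plus 4 SD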;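 also: Nile Red retained in cells so higher fluorescence means more efflux inhibition; 0 = negative control wells and 1 = enniatin B 25 µM full block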). The following applies: S. cerevisiae pump-expressing triplex, Nile Red efflux flow cytometry; at 10 µM; stronger effect = higher value; the pumps come from Candida albicans.
Assay [15] deals with ATP-binding cassette sub-family B member 6 (Homo sapiens) (UniProt Q9NP58). Put plainly: blockers of ABCB6-driven porphyrin uptake – K562-ABCB6 cells, flow cytometry, validation set, pilot screen (AID 588550;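 active = inhibition above the screen-wide mean plus 3 SD, about 51%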;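 also: 0% = DMSO wells and 100% = benzethonium chloride 70 µM positive control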). The conditions noted are these: K562-ABCB6 porphyrin accumulation, 1 h, at 10 µM, stronger effect = higher value.
Sequence of ATP-binding cassette sub-family B member 6 (Homo sapiens) (Q9NP58 whole entry, looked up): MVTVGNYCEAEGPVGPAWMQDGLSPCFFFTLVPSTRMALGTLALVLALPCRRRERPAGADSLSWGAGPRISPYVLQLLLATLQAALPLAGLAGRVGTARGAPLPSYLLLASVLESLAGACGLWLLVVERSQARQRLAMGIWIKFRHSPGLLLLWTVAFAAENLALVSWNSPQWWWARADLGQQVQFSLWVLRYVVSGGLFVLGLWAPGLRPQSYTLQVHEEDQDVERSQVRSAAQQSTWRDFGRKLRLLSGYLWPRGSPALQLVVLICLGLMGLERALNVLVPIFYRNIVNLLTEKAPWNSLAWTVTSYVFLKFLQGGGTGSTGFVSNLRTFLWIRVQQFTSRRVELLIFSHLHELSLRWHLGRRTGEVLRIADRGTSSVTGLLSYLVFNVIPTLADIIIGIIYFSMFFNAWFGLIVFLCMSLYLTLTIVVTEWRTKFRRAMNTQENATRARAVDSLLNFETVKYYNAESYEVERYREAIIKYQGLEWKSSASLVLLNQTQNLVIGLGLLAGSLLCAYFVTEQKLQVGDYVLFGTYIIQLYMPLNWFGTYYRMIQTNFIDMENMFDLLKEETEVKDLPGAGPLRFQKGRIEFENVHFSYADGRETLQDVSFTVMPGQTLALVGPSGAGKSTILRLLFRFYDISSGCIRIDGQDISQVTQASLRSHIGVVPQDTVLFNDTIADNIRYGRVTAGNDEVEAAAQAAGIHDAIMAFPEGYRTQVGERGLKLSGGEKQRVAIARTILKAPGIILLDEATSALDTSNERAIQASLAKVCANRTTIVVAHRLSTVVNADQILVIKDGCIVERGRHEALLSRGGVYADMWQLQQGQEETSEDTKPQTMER
Assay [16] in a line: AML differentiation inducers, ER-HoxA9 marrow cells – cell-based, GFP/MAC1 double positive, flow cytometry, validation set, primary screen (AID 588685;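 active = differentiation response of at least 50%, scaled between solvent and reference control, from cells with both markers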;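 also: compound exposure lasts four days before antibody staining and flow analysis; 0% = DMSO wells and 100% = 5 µM fulvestrant positive control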). The following applies: stronger effect = higher value, normalized: vehicle 0, fulvestrant 100.

Sequence of Integrin beta-1 (Homo sapiens) + Integrin alpha-4 (Homo sapiens) (P05556 whole entry, looked up): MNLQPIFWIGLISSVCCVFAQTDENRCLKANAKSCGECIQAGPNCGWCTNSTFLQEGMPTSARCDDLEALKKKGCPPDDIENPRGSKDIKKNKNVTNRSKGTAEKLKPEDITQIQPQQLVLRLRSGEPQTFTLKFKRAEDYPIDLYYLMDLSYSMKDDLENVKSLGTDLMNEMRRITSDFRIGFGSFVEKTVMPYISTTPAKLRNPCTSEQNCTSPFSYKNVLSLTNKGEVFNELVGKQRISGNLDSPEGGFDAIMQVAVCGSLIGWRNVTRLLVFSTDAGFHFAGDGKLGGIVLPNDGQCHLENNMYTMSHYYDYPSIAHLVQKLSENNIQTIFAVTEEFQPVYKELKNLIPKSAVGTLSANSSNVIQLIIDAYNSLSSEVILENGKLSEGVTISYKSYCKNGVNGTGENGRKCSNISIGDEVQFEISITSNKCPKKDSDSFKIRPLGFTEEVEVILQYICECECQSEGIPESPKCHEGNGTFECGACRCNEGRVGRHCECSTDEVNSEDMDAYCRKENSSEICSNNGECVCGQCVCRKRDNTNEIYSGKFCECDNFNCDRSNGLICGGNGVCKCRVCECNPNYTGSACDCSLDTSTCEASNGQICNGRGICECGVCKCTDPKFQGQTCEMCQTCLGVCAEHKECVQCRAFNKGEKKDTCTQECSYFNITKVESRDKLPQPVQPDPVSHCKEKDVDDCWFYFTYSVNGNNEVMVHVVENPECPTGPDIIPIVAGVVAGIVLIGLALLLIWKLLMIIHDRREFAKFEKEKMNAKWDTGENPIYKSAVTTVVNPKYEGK
Sequence of Integrin beta-1 (Homo sapiens) + Integrin alpha-4 (Homo sapiens) (P13612 whole entry, looked up): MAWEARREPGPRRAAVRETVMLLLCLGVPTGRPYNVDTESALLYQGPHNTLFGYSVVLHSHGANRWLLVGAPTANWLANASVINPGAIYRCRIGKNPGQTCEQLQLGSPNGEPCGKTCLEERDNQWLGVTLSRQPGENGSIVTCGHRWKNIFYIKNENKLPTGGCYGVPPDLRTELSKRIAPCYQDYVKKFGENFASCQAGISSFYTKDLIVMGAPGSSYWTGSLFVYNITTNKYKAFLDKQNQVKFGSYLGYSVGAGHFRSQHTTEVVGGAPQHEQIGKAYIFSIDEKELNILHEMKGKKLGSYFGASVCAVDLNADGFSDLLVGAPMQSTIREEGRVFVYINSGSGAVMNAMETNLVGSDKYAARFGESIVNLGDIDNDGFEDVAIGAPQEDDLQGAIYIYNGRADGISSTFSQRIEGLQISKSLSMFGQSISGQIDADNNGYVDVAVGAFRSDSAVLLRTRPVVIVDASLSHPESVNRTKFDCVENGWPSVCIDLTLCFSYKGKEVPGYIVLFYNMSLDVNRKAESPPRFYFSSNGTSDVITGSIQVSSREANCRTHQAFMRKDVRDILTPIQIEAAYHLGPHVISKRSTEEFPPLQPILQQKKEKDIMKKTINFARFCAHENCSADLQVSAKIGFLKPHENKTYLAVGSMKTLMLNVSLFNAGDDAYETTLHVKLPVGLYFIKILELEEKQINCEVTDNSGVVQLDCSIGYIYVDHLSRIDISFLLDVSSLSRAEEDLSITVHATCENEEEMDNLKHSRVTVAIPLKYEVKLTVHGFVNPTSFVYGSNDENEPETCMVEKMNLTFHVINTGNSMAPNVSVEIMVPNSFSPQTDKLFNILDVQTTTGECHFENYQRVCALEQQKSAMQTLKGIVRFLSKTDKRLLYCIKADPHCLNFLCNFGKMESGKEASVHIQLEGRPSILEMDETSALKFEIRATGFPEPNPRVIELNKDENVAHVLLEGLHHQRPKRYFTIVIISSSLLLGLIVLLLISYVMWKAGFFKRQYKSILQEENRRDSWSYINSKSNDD

For the molecule `CCOC(=O)N1c2ccccc2C=CC1OCC` (stereo not given), in assay [1], the percent of DMSO control GFP was 103% (inactive). Also, the GFP response vs DMSO was 97.7% (inactive) in assay [2] and 108% (inactive) in assay [4]. In addition, the percent response of DMSO control in assay [3] was 102% (inactive). In assay [5], the GFP response, % of DMSO was 109% (inactive). Further, in assay [6], the double positive events is 57%. The vesicle binding response in assay [6] was 109% (inactive). In addition, the inhibition (in general, the relative decrease from the control value, in per cent) is 2.93% (inactive) in assay [7], -6.59% (inactive) in assay [11] and -3% (inactive) in assay [15]. The superoxide response (% of plate) in [8] was 110% (inactive). For the same molecule, the aptamer binding inhibition in assay [9] is 3% (inactive). The values for the response in assay [10] and in assay [12] were 2.04% (inactive) and -0.43% (inactive), respectively. The binding (% of control) in assay [13] is 103% (inactive). The efflux inhibition (fraction of control) in assay [14] was -0.29 (inactive). Moreover, in [16], the differentiation response was -13.3% (inactive).
In the case of `COc1cccc(OCc2nnc(-c3cccs3)o2)c1`, the percent of DMSO control GFP in assay [1] was 103% (inactive). In addition, the figures for the GFP response vs DMSO in [2] and in assay [4] were 105% (inactive) and 120% (inactive), respectively. Besides, the percent response of DMSO control in assay [3] was 102% (inactive). For the same molecule, the GFP response, % of DMSO in assay [5] was 99.6% (inactive). For the same molecule, the double positive events in [6] is 60.1%. Also, the vesicle binding response in assay [6] was 248% (inactive). Moreover, the inhibition in [7] was 5.69% (inactive); in assay [11], 61% (active); in assay [15], -5% (inactive). For the same molecule, the superoxide response (% of plate) in assay [8] is 104% (inactive). Moreover, in assay [9], the aptamer binding inhibition was 3% (inactive). The response in assay [10] is 55.8% (active); in assay [12] it was -2.54% (inactive). For the same molecule, the binding (% of control) in [13] was 102% (inactive). Moreover, the efflux inhibition (fraction of control) in [14] is 0.08 (inactive). The differentiation response in assay [16] was -0.06% (inactive).
Regarding `COc1ccccc1C(CCN(Cc1ccccc1)C(C)=O)c1ccco1` (stereo not given), the percent of DMSO control GFP in assay [1] was 91.5% (inactive). For the same molecule, the GFP response vs DMSO in assay [2] was 130% (inactive); in assay [4] it was 78.7% (inactive). In addition, in assay [3], the percent response of DMSO control was 103% (inactive). For the same molecule, the GFP response, % of DMSO in assay [5] is 88% (inactive). Also, in [6], the double positive events came out at 56.4%. In addition, the vesicle binding response in [6] was 145% (inactive). Besides, the inhibition is 8.4% (inactive) in assay [7], 2.58% (inactive) in assay [11] and 15% (inactive) in [15]. The superoxide response (% of plate) in assay [8] was 122% (inactive). In addition, the aptamer binding inhibition in assay [9] was 6% (inactive). Moreover, the response in [10] is -11.5% (inactive); in assay [12], 0.45% (inactive). Moreover, in assay [13], the binding (% of control) is 102% (inactive). Moreover, in [14], the efflux inhibition (fraction of control) is 0.12 (inactive). Also, the differentiation response in assay [16] is 1.64% (inactive).
Consider `C=C(C)[C@@H]1CC=C(CN2CCC(N3CCC(C(=O)N4CCCC4)CC3)CC2)CC1`, for which the percent of DMSO control GFP in assay [1] is 105% (inactive). Also, the GFP response vs DMSO in assay [2] is 91.9% (inactive); in [4] it was 92% (inactive). Also, the percent response of DMSO control in assay [3] was 120% (inactive). In addition, in assay [5], the GFP response, % of DMSO was 101% (inactive). In [6], this molecule had a double positive events of 60.1%. The vesicle binding response in [6] was 292% (inactive). For the same molecule, the figures for the inhibition in assay [7], in assay [11] and in [15] were 1.62% (inactive), -12.5% (inactive) and -18% (inactive), respectively. The superoxide response (% of plate) in assay [8] was 92.9% (inactive). For the same molecule, the aptamer binding inhibition in [9] was -18% (inactive). For the same molecule, the response in assay [10] was -3.2% (inactive); in [12], 1.83% (inactive). In addition, the binding (% of control) in [13] was 130% (inactive). Also, the efflux inhibition (fraction of control) in [14] is 0.08 (inactive). For the same molecule, in assay [16], the differentiation response was 6.11% (inactive).
As for `Cc1cccc(N2CCN(C(=S)c3ccccc3)CC2)c1`, the percent of DMSO control GFP in assay [1] is 100% (inactive). In addition, the GFP response vs DMSO in assay [2] is 108% (inactive); in assay [4] it was 88.7% (inactive). Besides, the percent response of DMSO control in assay [3] was 100% (inactive). In addition, the GFP response, % of DMSO in [5] was 90.8% (inactive). In assay [6], this molecule yielded a double positive events of 63.1%. Besides, the vesicle binding response in assay [6] is 5220% (inactive). Further, the results for the inhibition in assay [7], in assay [11] and in [15] were -4.6% (inactive), -6.82% (inactive) and 2% (inactive), respectively. In assay [8], the superoxide response (% of plate) was 101% (inactive). The aptamer binding inhibition in assay [9] was 0% (inactive). The response was -1.25% (inactive) in assay [10] and 1.76% (inactive) in assay [12]. Further, in assay [13], the binding (% of control) was 95.3% (inactive). Further, in assay [14], the efflux inhibition (fraction of control) is -0.14 (inactive). Further, in [16], the differentiation response was -8.55% (inactive).
